Experiment [1] can be described thus: ATG_ISRE_CIS: Attagene CIS-FACTORIAL HepG2 Assay for human Interferon Regulatory Factor 1 (IRF1) binding to an Interferon-Stimulated Response Element (ISRE) (AID 2282948). As to conditions: HepG2 ISRE cis-reporter (Attagene), mRNA transcription readout; actives raise or lower the signal. The gist of the method: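 Quantitation relies on labelled RT-PCR fragments separated by capillary electrophoresis. Human HepG2 cells bearing cis-promoter reporter constructs were treated 24 h; DMSO served as baseline for bidirectional fitting.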

A short description of experiment [2]: ATG_M_32_CIS: Attagene CIS-FACTORIAL HepG2 Assay for M32 Transcription Factor (Internal Marker) (AID 2282949).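 Also: background control marker of the multiplexed CIS panel rather than a real target.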 As to conditions: HepG2 Attagene cis-factorial M32 reporter, mRNA; actives raise or lower the signal. The gist of the method:
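Following 24 h chemical exposure of HepG2 cells transiently expressing cis-promoter reporter constructs, reporter transcript levels were determined by RT-PCR with fluorescent labelling and capillary electrophoresis, then fitted bidirectionally against DMSO.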

The target in experiment [3] is Hypoxia-inducible factor 1-alpha (Homo sapiens) (UniProt Q16665). Kind of experiment: ATG_HIF1a_CIS: Attagene CIS-FACTORIAL HepG2 Assay for human Hypoxia Inducible Factor 1 (HIF1A) (AID 2282951). As to conditions: HepG2 Attagene cis-factorial HIF1a reporter transcription; actives raise or lower the signal. The gist of the method:
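HepG2, transient cis-reporter library, 24 h dosing. RNA → RT (oligo dT) → PCR → 6-FAM primer extension → HpaI → CE. Bidirectional curve fit vs DMSO.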

The target in experiment [4] is Hepatocyte nuclear factor 6 (Homo sapiens) (UniProt Q9UBC0). Kind of experiment: ATG_HNF6_CIS: Attagene CIS-FACTORIAL HepG2 Assay for human Hepatocyte Nuclear Factor 6 (HNF6) (AID 2282952). To be noted: HepG2 Attagene cis-factorial HNF6 reporter transcription; actives raise or lower the signal. The gist of the method: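 Reporter mRNA induction or loss in HepG2 after 24 h exposure; transient cis-MRTU transfection; fragments quantified by capillary electrophoresis; bidirectional analysis, DMSO as negative control.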

Experiment [5] is described as follows: ATG_MRE_CIS: Attagene CIS-FACTORIAL HepG2 Assay for human Metal Responsive Element (MRE) (AID 2282954). As to conditions: HepG2 MRE cis-reporter transcription, Attagene multiplex; actives raise or lower the signal. The gist of the method: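 After a 24 h chemical exposure, transiently transfected HepG2 cells yield RNA whose reporter sequences are amplified, FAM-labelled and sized by capillary electrophoresis. Curves are fitted bidirectionally relative to DMSO.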

In experiment [6] the target is Paired box protein Pax-6 (Homo sapiens) (UniProt P26367). The experiment in a line: ATG_Pax6_CIS: Attagene CIS-FACTORIAL HepG2 Assay for human Paired Box 6 (PAX6) (AID 2282956). To be noted: HepG2 CIS-FACTORIAL PAX6 reporter transcription, RNA readout; actives raise or lower the signal. In short, it runs like this:
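After twenty-four hours of chemical exposure, transfected HepG2 cells are harvested for RNA. Cis-promoter reporter transcripts are amplified, fluorescently labelled and sized by capillary electrophoresis, with gain and loss of signal scored against DMSO.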

Experiment [7] can be described thus: ATG_PBREM_CIS: Attagene CIS-FACTORIAL HepG2 Assay for human Phenobarbital-responsive Enhancer Module (PBREM) (AID 2282955). As to conditions: HepG2 PBREM cis-reporter, Attagene multiplexed transcription; actives raise or lower the signal. In short, it runs like this:
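HepG2, transient MRTU transfection, 24 h dosing; RNA → oligo(dT) RT → PCR → 6-FAM extension → HpaI → CE. Bidirectional fit vs DMSO.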

The nature of experiment [8]: ATG_M_06_CIS: Attagene CIS-FACTORIAL HepG2 Assay for M06 Transcription Factor (Internal Marker) (AID 2282950). To be noted: HepG2 Attagene CIS-FACTORIAL M06 internal marker reporter; actives raise or lower the signal. The gist of the method: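 Read-out is fluorescence of labelled reporter cDNA fragments resolved by capillary electrophoresis after RT-PCR. Cells: HepG2 carrying transfected cis-promoter reporter units, treated 24 h. Gain or loss of signal fitted relative to DMSO.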

The target of experiment [9] is Heat shock factor protein 1 (Homo sapiens) (UniProt Q00613). Kind of experiment: ATG_HSE_CIS: Attagene CIS-FACTORIAL HepG2 Assay for human Heat Shock Transcription Factor 1 (HSE) (AID 2282953). As to conditions: HepG2 HSE cis-reporter, Attagene RNA transcription; actives raise or lower the signal. In short, it runs like this:
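HepG2, transient MRTU transfection, cis-promoter reporters (endogenous TF activity). 24 h compound. RNA → oligo(dT) RT → PCR → 6-FAM primer extension → HpaI cut → CE. Bidirectional fit vs DMSO.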

The nature of experiment [10]: ATG_GRE_CIS: Attagene CIS-FACTORIAL HepG2 Assay for human Glucocorticoid Response Elements (GRE) (AID 2282947). To be noted: HepG2 GRE cis-reporter, Attagene multiplex mRNA; actives raise or lower the signal. The gist of the method: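 Assay uses human hepatoma HepG2 cells transfected with cis-promoter reporter units, exposed 24 h. mRNA from reporters detected by RT-PCR plus capillary electrophoresis; DMSO serves as negative control and baseline.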

Where “and” joins values, the source holds several entries; their conditions need not be identical. Equal values may be shown once. Some compounds were tested as several samples or in several runs, with calls that do not always agree. Calls of active or inactive are those of the source. The calls were made as follows: active = hit-call score of the fitted dose curve at least 0.9, where 1 is the maximum; inactive = score below 0.9.

Chain of Hepatocyte nuclear factor 6 (Homo sapiens) (Q9UBC0 whole entry, looked up, the tested form may be a part): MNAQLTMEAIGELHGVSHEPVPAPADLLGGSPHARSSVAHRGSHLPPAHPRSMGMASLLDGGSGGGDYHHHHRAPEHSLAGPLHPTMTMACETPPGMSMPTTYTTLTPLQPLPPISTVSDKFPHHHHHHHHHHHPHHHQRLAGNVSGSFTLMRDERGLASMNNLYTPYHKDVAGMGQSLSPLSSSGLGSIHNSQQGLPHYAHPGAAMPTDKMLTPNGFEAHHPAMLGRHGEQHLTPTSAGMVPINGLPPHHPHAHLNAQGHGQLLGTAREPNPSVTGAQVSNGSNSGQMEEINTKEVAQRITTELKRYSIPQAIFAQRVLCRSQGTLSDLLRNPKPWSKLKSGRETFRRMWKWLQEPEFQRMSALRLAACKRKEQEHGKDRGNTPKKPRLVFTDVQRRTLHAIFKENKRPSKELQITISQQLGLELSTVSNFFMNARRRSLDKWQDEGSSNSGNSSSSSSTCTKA
Chain of Paired box protein Pax-6 (Homo sapiens) (P26367 whole entry, looked up): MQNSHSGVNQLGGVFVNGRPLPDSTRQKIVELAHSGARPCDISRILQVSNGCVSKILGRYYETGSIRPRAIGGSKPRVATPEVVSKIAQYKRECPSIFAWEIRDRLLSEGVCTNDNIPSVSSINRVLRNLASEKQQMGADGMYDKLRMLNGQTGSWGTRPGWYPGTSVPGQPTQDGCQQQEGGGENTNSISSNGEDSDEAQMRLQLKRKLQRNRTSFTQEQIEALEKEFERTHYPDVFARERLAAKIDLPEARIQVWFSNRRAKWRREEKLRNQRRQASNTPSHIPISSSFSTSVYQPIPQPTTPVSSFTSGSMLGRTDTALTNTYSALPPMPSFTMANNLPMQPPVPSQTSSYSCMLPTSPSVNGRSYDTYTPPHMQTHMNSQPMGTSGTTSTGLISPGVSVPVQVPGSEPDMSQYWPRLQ
Chain of Heat shock factor protein 1 (Homo sapiens) (Q00613 whole entry, looked up): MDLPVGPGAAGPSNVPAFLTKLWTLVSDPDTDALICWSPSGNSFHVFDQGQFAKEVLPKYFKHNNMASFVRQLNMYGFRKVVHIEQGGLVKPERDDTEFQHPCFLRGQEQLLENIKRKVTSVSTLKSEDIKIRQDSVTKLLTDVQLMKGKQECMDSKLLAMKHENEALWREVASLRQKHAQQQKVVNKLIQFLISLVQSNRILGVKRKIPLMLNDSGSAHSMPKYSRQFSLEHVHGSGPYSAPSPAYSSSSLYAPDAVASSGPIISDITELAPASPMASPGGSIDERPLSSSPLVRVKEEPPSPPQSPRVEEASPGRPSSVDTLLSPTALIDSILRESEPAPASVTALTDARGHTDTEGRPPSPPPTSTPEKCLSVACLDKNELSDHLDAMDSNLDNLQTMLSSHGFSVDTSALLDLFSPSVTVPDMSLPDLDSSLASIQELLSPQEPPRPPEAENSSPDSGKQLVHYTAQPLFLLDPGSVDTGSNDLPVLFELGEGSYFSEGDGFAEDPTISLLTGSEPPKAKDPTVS
Chain of Hypoxia-inducible factor 1-alpha (Homo sapiens) (Q16665 whole entry, looked up): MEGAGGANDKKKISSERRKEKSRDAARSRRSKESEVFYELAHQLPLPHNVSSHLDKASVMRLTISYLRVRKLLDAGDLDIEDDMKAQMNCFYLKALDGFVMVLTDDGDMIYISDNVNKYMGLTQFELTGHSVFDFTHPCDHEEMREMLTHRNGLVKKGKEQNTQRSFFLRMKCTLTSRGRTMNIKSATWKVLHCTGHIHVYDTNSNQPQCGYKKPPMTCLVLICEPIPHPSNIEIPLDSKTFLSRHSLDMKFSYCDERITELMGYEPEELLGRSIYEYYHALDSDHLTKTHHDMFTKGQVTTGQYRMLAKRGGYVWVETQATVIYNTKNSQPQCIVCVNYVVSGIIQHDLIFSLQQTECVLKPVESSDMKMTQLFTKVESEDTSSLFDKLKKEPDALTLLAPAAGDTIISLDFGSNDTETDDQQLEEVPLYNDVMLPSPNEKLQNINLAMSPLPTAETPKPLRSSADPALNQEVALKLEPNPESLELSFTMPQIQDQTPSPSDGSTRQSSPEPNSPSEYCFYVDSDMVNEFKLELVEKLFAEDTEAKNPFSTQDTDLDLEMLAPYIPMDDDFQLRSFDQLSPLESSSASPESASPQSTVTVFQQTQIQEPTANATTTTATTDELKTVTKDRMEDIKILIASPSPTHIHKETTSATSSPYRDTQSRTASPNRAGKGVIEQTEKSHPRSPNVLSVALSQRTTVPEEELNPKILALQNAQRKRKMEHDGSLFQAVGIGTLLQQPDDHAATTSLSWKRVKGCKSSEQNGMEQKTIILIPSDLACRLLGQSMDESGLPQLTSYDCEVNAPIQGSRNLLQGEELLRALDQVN

For the compound `CC(=O)O`, the outcome in experiment [1], in experiment [2], in [3], in experiment [4], in [5] and in experiment [6] was inactive.

In the case of `Cc1c(C)c2c(c(C)c1O)CCC(C)(COc1ccc(CC3SC(=O)NC3=O)cc1)O2` (stereo not drawn), the call in [1], in [2], in experiment [3], in experiment [4], in [7] and in experiment [6] was inactive. Also, in [5], the AC50 was 17.4 µM (active).

`CC(C)(C)c1ccccc1`: the call in experiment [2], in experiment [8], in experiment [3], in [4], in experiment [5] and in experiment [7] was inactive. In addition, the call in experiment [6] was inactive.

For the compound `NC1CCCCC1`, the compound was classed as inactive in [2], in experiment [8], in [3], in experiment [4], in [9] and in experiment [5]. Also, the result in experiment [7] and in experiment [6] was inactive.

For the compound `Cc1cn([C@H]2C=C[C@@H](CO)O2)c(=O)[nH]c1=O`, the result in [2], in experiment [8], in experiment [4], in experiment [9], in [5] and in experiment [7] was inactive. For the same compound, the result in experiment [6] was inactive.

For `C/C=C/C=C/C(=O)O`, the compound was called inactive in experiment [2], in experiment [8], in [3], in experiment [4], in [9] and in experiment [5]. In addition, the outcome in experiment [7] and in experiment [6] was inactive.

`CCCCOC(=O)CCCCC(=O)OCCCC`: the AC50 in experiment [10] is 178 µM (active). The call in [2], in experiment [3], in experiment [4], in [5] and in [6] was inactive.

Consider `C#CC(O)C(CC)CCCC` (stereo not drawn), for which the outcome in [10], in [3], in experiment [5], in experiment [7] and in [6] was inactive. Also, the figures for the AC50 in experiment [2] and in experiment [4] were 157 µM (active) and 144 µM (active), respectively.

Take `CN(C)CCCN(C)CCCN(C)C`: the outcome in [10], in experiment [2], in [3], in [4], in experiment [5] and in experiment [6] was inactive.

Regarding `Oc1ccc(O)cc1`, the compound was classed as inactive in experiment [10], in [2], in experiment [4], in [5], in experiment [7] and in experiment [6].

With `O=C1OC(c2ccc(O)cc2)(c2ccc(O)cc2)c2ccccc21`, the AC50 is 70.1 µM (active) in experiment [1]; 133 µM (active) in [4]; 146 µM (active) in experiment [9]; 45.1 µM (active) in experiment [5]; 4.42 µM (active) in [7]; 36.6 µM (active) in [6]. Also, the call in [2] was inactive.

With `Cc1occc(=O)c1O`, the compound was classed as inactive in experiment [1], in experiment [2], in [8], in experiment [3], in [4] and in [5]. Also, the outcome in experiment [7] and in experiment [6] was inactive.

Consider `O=C(O)c1[nH]n(-c2ccc(S(=O)(=O)O)cc2)c(=O)c1N=Nc1ccc(S(=O)(=O)O)cc1`, for which the compound was called inactive in experiment [1], in [2], in [8], in experiment [3], in experiment [4] and in [9]. In addition, the call in experiment [5], in experiment [7] and in experiment [6] was inactive.

For `CN(C)CCCN1c2ccccc2Sc2ccc(Cl)cc21`, the compound was called inactive in [10], in experiment [2] and in experiment [7]. In addition, the values for the AC50 in [4], in experiment [5] and in experiment [6] were 20.8 µM (active), 15.5 µM (active) and 15.9 µM (active), respectively.

On to `NC(=Nc1ccccc1)Nc1ccccc1`, for which the call in experiment [10], in [2], in experiment [3] and in experiment [4] was inactive. In addition, the AC50 in [5] is 28 µM (active); in experiment [6], 34.6 µM (active).

With `CC(C)COC(=O)CCCCC(=O)OCC(C)C`, the compound was called inactive in experiment [2], in [8], in experiment [3], in experiment [4], in experiment [9] and in [5]. The compound was called inactive in experiment [6].

With `CCC(C)N(C)C(=O)c1cc2ccccc2c(-c2ccccc2Cl)n1` (stereo not drawn), the compound was called inactive in experiment [2], in [8] and in experiment [4]. The figures for the AC50 in [9], in experiment [5] and in experiment [6] were 101 µM (active), 97.4 µM (active) and 63 µM (active), respectively.

For the compound `Cc1ccc(C(C)(C)C)c(O)c1`, the concentration at half-maximal activity (AC50) in experiment [1] is 138 µM (active); in [5], 145 µM (active); in experiment [7] it was 150 µM (active); in experiment [6] it was 152 µM (active). Besides, the result in experiment [2], in experiment [3], in [4] and in [9] was inactive.

Consider `O=NO`, for which the outcome in experiment [2], in experiment [3], in [4], in experiment [5], in [7] and in experiment [6] was inactive.

With `C/C=C/c1ccc(OC)cc1`, the compound was called inactive in experiment [2], in experiment [3], in experiment [4], in experiment [5], in [7] and in [6].

In the case of `O=C(O)c1cccnc1`, the result in [1], in [2], in [3], in experiment [9], in experiment [5] and in experiment [7] was inactive. In addition, the result in experiment [6] was inactive.

Turning to `CC(=O)O[C@]1(C(C)=O)CC[C@H]2[C@@H]3C=C(Cl)C4=CC(=O)[C@@H]5C[C@@H]5[C@]4(C)[C@H]3CC[C@@]21C`, the outcome in experiment [2], in experiment [8], in [4], in [5] and in experiment [6] was inactive. The AC50 in experiment [4] was 165 µM (active) and 57.2 µM (active); in [5], 100 µM (active) [middle of 4 runs]; in experiment [6] it was 27.3 µM (active) and 66.1 µM (active) and 100 µM (active).

Turning to `CCCC[C@H]1CN(CC2CCOCC2)C(=O)OC12CCN(C1(C)CCN(C(=O)c3c(C)ncnc3C)CC1)CC2`, the call in experiment [1], in experiment [2], in experiment [3], in experiment [4], in experiment [5] and in experiment [7] was inactive. In addition, the compound was classed as inactive in [6].

Turning to `CC(=O)CC(c1ccccc1)c1c(O)c2ccccc2oc1=O` (stereo not drawn), the compound was classed as inactive in experiment [1], in experiment [2], in experiment [8], in experiment [3], in experiment [4] and in experiment [5]. Besides, the compound was classed as inactive in experiment [6].

`c1ccc2occc2c1`: the compound was classed as inactive in [2], in experiment [3], in [4], in experiment [9], in experiment [5] and in experiment [7]. In addition, in [6], the call was inactive.

Source of the values: PubChem BioAssay (EPA / NIEHS).
